Measured values as given in the supplement of paper PMC12645437, “Orthogonal IMiD-Degron Pairs Induce Selective Protein Degradation in Cells” (ACS Chemical Biology, 2025).
Over roughly 8,300 sequences, “log2 fold change of degron read counts, EGFP-low vs EGFP+ sorted cells (limma voom), compound-induced degradation” has its median near -1.1; the highest 2% begin near 3.2. Only a selection was taken, and the highest values are over-represented in it overall.

T1: CRBN, Q96SW2
T1 chain: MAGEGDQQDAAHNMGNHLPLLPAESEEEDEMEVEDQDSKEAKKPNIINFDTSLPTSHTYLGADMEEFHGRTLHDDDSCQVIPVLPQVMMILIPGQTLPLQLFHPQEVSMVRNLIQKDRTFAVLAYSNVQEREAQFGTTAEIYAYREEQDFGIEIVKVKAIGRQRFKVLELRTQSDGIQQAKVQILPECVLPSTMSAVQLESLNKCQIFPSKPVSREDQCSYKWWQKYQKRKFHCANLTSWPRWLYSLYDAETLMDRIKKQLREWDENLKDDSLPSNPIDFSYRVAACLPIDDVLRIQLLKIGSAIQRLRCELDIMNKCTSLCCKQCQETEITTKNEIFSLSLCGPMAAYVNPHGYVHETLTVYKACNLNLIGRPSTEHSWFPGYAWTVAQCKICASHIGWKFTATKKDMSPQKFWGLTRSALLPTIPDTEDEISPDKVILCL

B1: 46F_47Y_49P_50Q_52G_53A_54W_55F_67L_, Q9UKT9 (peptide)
chain: FYCPQCGAWFTQKGNLLRHIKL
B2: 46F_47E_49N_50V_52G_53A_54H_55F_67L_, Q9UKT9 (peptide)
chain: FECNVCGAHFTQKGNLLRHIKL
B3: 46F_47L_49D_50V_52G_53A_54C_55F_67L_, Q9UKT9 (peptide)
chain: FLCDVCGACFTQKGNLLRHIKL
B4: 46F_47W_49P_50I_52G_53R_54E_55F_67L_, Q9UKT9 (peptide)
chain: FWCPICGREFTQKGNLLRHIKL
B5: 46F_47L_49P_50V_52G_53A_54G_55F_67L_, Q9UKT9 (peptide)
chain: FLCPVCGAGFTQKGNLLRHIKL
B6: 46F_47C_49P_50V_52G_53A_54T_55F_67L_, Q9UKT9 (peptide)
chain: FCCPVCGATFTQKGNLLRHIKL
B7: 46F_47E_49P_50V_52G_53A_54T_55F_67L_, Q9UKT9 (peptide)
chain: FECPVCGATFTQKGNLLRHIKL
B8: 46F_47L_49P_50V_52G_53A_54T_55F_67L_, Q9UKT9 (peptide)
chain: FLCPVCGATFTQKGNLLRHIKL
B9: 46F_47M_49P_50V_52G_53A_54T_55F_67L_, Q9UKT9 (peptide)
chain: FMCPVCGATFTQKGNLLRHIKL
B10: 46F_47W_49P_50V_52G_53A_54T_55F_67L_, Q9UKT9 (peptide)
chain: FWCPVCGATFTQKGNLLRHIKL
B11: 46F_47F_49P_50V_52G_53A_54T_55F_67L_, Q9UKT9 (peptide)
chain: FFCPVCGATFTQKGNLLRHIKL
B12: 46F_47Q_49P_50V_52G_53A_54T_55F_67L_, Q9UKT9 (peptide)
chain: FQCPVCGATFTQKGNLLRHIKL
B13: 46F_47K_49P_50V_52G_53A_54T_55F_67L_, Q9UKT9 (peptide)
chain: FKCPVCGATFTQKGNLLRHIKL
B14: 46F_47N_49P_50V_52G_53A_54T_55F_67L_, Q9UKT9 (peptide)
chain: FNCPVCGATFTQKGNLLRHIKL
B15: 46F_47G_49P_50V_52G_53A_54T_55F_67L_, Q9UKT9 (peptide)
chain: FGCPVCGATFTQKGNLLRHIKL
B16: 46F_47V_49P_50V_52G_53A_54T_55F_67L_, Q9UKT9 (peptide)
chain: FVCPVCGATFTQKGNLLRHIKL
B17: 46F_47D_49P_50V_52G_53A_54T_55F_67L_, Q9UKT9 (peptide)
chain: FDCPVCGATFTQKGNLLRHIKL
B18: 46F_47R_49N_50Q_52G_53H_54P_55F_67L_, Q9UKT9 (peptide)
chain: FRCNQCGHPFTQKGNLLRHIKL
B19: 46F_47W_49P_50I_52G_53R_54R_55F_67L_, Q9UKT9 (peptide)
chain: FWCPICGRRFTQKGNLLRHIKL
B20: 46F_47D_49N_50Q_52G_53R_54P_55F_67L_, Q9UKT9 (peptide)
chain: FDCNQCGRPFTQKGNLLRHIKL
B21: 46F_47T_49E_50V_52G_53A_54K_55F_67L_, Q9UKT9 (peptide)
chain: FTCEVCGAKFTQKGNLLRHIKL
B22: 46F_47V_49P_50I_52G_53H_54V_55F_67L_, Q9UKT9 (peptide)
chain: FVCPICGHVFTQKGNLLRHIKL
B23: 46F_47F_49N_50Q_52G_53H_54R_55F_67L_, Q9UKT9 (peptide)
chain: FFCNQCGHRFTQKGNLLRHIKL
B24: 46F_47T_49S_50V_52G_53H_54M_55F_67L_, Q9UKT9 (peptide)
chain: FTCSVCGHMFTQKGNLLRHIKL
B25: 46F_47H_49P_50V_52G_53A_54T_55F_67L_, Q9UKT9 (peptide)
chain: FHCPVCGATFTQKGNLLRHIKL
B26: 46F_47A_49P_50V_52G_53A_54T_55F_67L_, Q9UKT9 (peptide)
chain: FACPVCGATFTQKGNLLRHIKL
B27: 46F_47Y_49P_50V_52G_53A_54T_55F_67L_, Q9UKT9 (peptide)
chain: FYCPVCGATFTQKGNLLRHIKL
B28: 46F_47W_49N_50Q_52G_53H_54Q_55F_67L_, Q9UKT9 (peptide)
chain: FWCNQCGHQFTQKGNLLRHIKL

Biological target: T1, CRBN, Q96SW2
Assay: log2 fold change of degron read counts, EGFP-low vs EGFP+ sorted cells (limma voom), compound-induced degradation; higher = more compound-induced degradation of the degron-EGFP fusion; degrons are variants of IKZF1/3 zinc finger 2; compound dose not given here
Conditions: Jurkat, 18 h
[1] = compound: compound 19 (5-tert-butyl-thalidomide)
[2] = compound: compound 22 (5-morpholino-thalidomide)
[3] = compound: compound 33 (diphenyl IMiD analogue)
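Also: pooled lentiviral library of zinc finger degron-EGFP fusions in mCherry-positive Jurkat cells, FACS-sorted after compound exposure, with degron abundance counted by next-generation sequencing.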

Row | Sequence | log2 fold change of degron read counts [1] | log2 fold change of degron read counts [2] | log2 fold change of degron read counts [3] | log2 fold change of degron read counts (compound: thalidomide)
1 | B1 | -0.595 | -1.07 | -0.405 | -1.33
2 | B2 | -2.58 | -2.72 | -0.566 | -0.594
3 | B3 | -1.03 | -2.05 | 0.211 | -0.875
4 | B4 | 0.147 | -0.132 | 1.23 | -0.495
5 | B5 | 1.38 | 0.0992 | 1.5 | 0.959
6 | B6 | 1.17 | 1.86 | 2.81 | 2.11
7 | B7 | -0.45 | -0.774 | 1.74 | 2.82
8 | B8 | -1.39 | -1.44 | 0.984 | 1.09
9 | B9 | -1.09 | 0.0816 | 1.9 | 1.06
10 | B10 | 2.12 | 3.45 | 1.55 | 0.523
11 | B11 | 2.59 | 3.54 | 1.59 | 1.17
12 | B12 | 0.396 | 2.89 | 2.57 | 3.79
13 | B13 | -1.61 | -2.57 | -2.5 | -0.961
14 | B14 | 1.23 | -0.0199 | 1.21 | 0.0692
15 | B15 | 3.66 | 2.4 | 2.06 | 1.12
16 | B16 | -1.12 | 1.27 | 1.62 | 2.01
17 | B17 | 1.07 | -0.459 | 0.762 | 1.24
18 | B18 | -1.26 | -1.57 | -1.18 | -0.69
19 | B19 | -0.549 | 1.78 | -0.519 | -0.365
20 | B20 | -2.11 | -2.72 | -2.47 | -2.01
21 | B21 | 0.575 | 1.8 | -0.259 | 2.77
22 | B22 | -1.93 | -1.85 | -1.17 | -0.831
23 | B23 | -1.77 | -1.83 | -1.97 | -1.98
24 | B24 | -2.72 | -3.24 | -2.66 | -2.24
25 | B25 | 1.14 | 1.21 | 1.72 | -0.00776
26 | B26 | 3.23 | 1.68 | 1.17 | 0.555
27 | B27 | 2.81 | 3.38 | 2.28 | 1.02
28 | B28 | -2.03 | -2.39 | -2.26 | -1.81
